Compound activity: PubChem, several laboratories
Sampled rows, rich in hits. Any-hit rate of the full collection: about 1%.
Keap1-Nrf2 PPI = disrupts human Keap1 binding to Nrf2 peptide; Keap1 Kelch-Nrf2 peptide fluorescence polarization, 1536-well; inhibition, % at 9.4 µM; 340,000 tested, 0.15% active; AID 504523; in the data active means inhibition above about 12%;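 further: human Keap1 Kelch domain with fluorescein labeled Nrf2 9mer peptide probe; higher means more block of Keap1 binding to Nrf2 peptide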
Target sequence (Q14145 whole entry, looked up, the tested form may be a part): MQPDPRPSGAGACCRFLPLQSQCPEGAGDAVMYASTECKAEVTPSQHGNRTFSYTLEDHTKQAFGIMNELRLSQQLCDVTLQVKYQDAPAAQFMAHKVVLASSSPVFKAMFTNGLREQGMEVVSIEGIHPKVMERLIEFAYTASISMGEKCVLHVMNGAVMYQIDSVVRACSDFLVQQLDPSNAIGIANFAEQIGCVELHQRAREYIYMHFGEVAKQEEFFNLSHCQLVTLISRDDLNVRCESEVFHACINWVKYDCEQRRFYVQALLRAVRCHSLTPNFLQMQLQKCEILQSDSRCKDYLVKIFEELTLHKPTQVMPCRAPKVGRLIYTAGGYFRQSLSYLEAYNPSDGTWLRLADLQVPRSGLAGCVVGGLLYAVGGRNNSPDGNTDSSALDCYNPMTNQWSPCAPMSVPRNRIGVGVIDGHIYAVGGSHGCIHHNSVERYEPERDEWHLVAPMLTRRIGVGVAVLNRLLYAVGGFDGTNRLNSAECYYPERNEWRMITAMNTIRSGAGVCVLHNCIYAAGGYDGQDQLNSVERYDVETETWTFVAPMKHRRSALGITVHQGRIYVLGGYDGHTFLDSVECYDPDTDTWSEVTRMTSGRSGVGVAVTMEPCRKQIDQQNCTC
LANA-H2B inh = blocks KSHV LANA binding to histone H2A/H2B; cell-free LANA-H2A/H2B peptide, fluorescence polarization; inhibition, % (test concentration not listed); 320,000 tested, 0.6% active; AID 2629; in the data active means inhibition mostly above about 10%, no sharp cut-off; inactive means mostly below about 6.7%
RTF Ca sens inh = cardiac RTF calcium desensitization; inhibition, % at 7.15 µM; IANBD-labeled cardiac RTF, Ca2+ fluorescence; 340,000 tested, 0.12% active;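 active means inhibition above the mean inhibition of all tested compounds plus 3 SD, cut at about 17% in these data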;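 further: assay run at fixed EC70 calcium of 1.6 mM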
cardiac RTF act = increases calcium sensitivity of human cardiac regulated thin filaments. P19429+P45379. IANBD-labeled TnC RTF fluorescence at EC20 calcium; 0% EC20 calcium, 100% full calcium. activation, % at 7.2 µM. 340,000 tested, 0.24% active;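 active means activation above the mean over all tested compounds plus 3 SD, cut at about 30% in these data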;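 further: rise in fluorescence read as greater calcium sensitivity of cardiac thin filaments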
LANA DNA inh = blocks KSHV LANA C-terminal domain binding to DNA | MBP-C-LANA/FAM-LBS DNA binding, fluorescence polarization | inhibition, % at 9 µM | 340,000 tested, 0.078% active;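 active means highest replicate inhibition at or above 60% at 9 µM, even if other replicates fall short; inactive means all replicates below 60% inhibition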
Of the large screens only hits and unclear results are named; the others gave an inactive call.

C=CCn1c(SCC(=O)c2cccs2)nc2sc(C)c(C)c2c1=O	none
Cc1nn(C)c(C)c1N1C(=O)c2cccc3c(Br)ccc(c23)C1=O	none
OCC[n+]1ccc(/C=C/c2c[nH]c3ccccc23)cc1	cardiac RTF act 189
COc1ccccc1NC(=O)N1CCN(C(=O)c2ccco2)CC1	none
COc1ccc(CNC(=O)C2CCCN(c3nccc(C)n3)C2)cc1 (stereo not given)	none
COc1cc(/C=C/C(=O)OCC(=O)NC(=O)NC(C)C)cc(S(=O)(=O)N2CCc3ccccc32)c1OC	LANA-H2B inh 26
Cc1ccc2[nH]cc(/C=C/c3cc[n+](C)cc3)c2c1	cardiac RTF act 230
C[C@H]1CN([C@@H](C)CO)C(=O)c2cccc(NC(=O)c3nc4ccccc4s3)c2O[C@H]1CN(C)C(=O)Nc1ccc(F)cc1	none
O=C(c1cccnc1)N1N=C(C2CC2)CC1(O)C(F)(F)F (stereo not given)	LANA-H2B inh 11
CCN(CC)c1nc2ccccc2nc1C(C#N)C(=O)NCCCOC (stereo not given)	none
CCN(CC)c1ccc2cc(NC(=O)CCC(=O)O)c(=O)oc2c1	cardiac RTF act 70.0
Cc1cccc(C)c1-n1c(C)nn(CC2CC2)c1=O	none
C=CCN1C(=O)/C(=C2\SC(N3CCOCC3)=NC2=O)c2cc(Br)ccc21	LANA-H2B inh 19
c1ccc2c(c1)Oc1ccccc1S2	LANA-H2B inh 42
O=C(c1ccncc1)N1N=C(C2CC2)CC1(O)C(F)(F)F (stereo not given)	none
COc1ccccc1NC(=O)/C(=C\c1cccs1)NC(=O)c1ccco1	LANA-H2B inh active
COc1cc(OC)cc(C(=O)N(Cc2ccco2)c2c(N)n(Cc3ccccc3)c(=O)[nH]c2=O)c1	cardiac RTF act 31.3 (no result: LANA-H2B inh)
Cc1cc(C)c(S(N)(=O)=O)c(C)c1N(C)S(=O)(=O)c1ccc(Cl)cc1	LANA-H2B inh 12
Cc1nnsc1C(=O)Nc1cccc(Cl)c1	LANA-H2B inh 24.6
O=C(NCc1ccccc1Br)c1cccc2c1C(=O)c1ccc(N3CCC(Cc4ccccc4)CC3)cc1S2(=O)=O	none
CCN(CC(=O)Nc1ccccc1C(F)(F)F)C(=O)CCc1ccccc1	none
CCN(CC(=O)Nc1ccccc1C(F)(F)F)C(=O)c1ccc(-n2nc(C)c(CCC(=O)OC)c2C)cc1	cardiac RTF act 62 (no result: LANA-H2B inh)
CC1CCCC(NC(=O)c2nn(C)c3c2CS(=O)(=O)c2ccccc2-3)C1C (stereo not given)	none
CCOc1ccc2nc3cc(NCc4ccc(OC)cc4)ccc3c(N)c2c1	cardiac RTF act 76
Nn1c(COc2ccccc2F)nnc1SCC(=O)NC1CCCC1	none
N#C/C(=C/c1ccc(-c2ccccc2)o1)c1nc(-c2cccs2)cs1	cardiac RTF act 93.4
N#C/C(=C/c1ccc(N2CCOCC2)c([N+](=O)[O-])c1)C(N)=O	none
COC(=O)c1cc2n(n1)CCN(Cc1ccc(C)cc1)C2=O	none
COC(=O)c1[nH]c(=O)c2ccccc2c1O	LANA-H2B inh 23
CCCCCCn1c(=O)[nH]c2nc3cc(N)ccc3nc2c1=O	LANA-H2B inh 42 (no result: Keap1-Nrf2 PPI, RTF Ca sens inh, cardiac RTF act, LANA DNA inh)
CN(C)CCOc1ccccc1Cc1ccccc1	LANA-H2B inh 6.1
O=C(N/N=C/c1cccs1)C(=O)N1CCCC1	LANA-H2B inh 15
COc1ccc(NC(=O)C2OC3OC(C)(C)OC3C3OC(C)(C)OC23)cc1 (stereo not given)	LANA-H2B inh 27
Cn1cc(C2=C(c3ccc(Cl)cc3Cl)C(=O)NC2=O)c2ccccc21	cardiac RTF act 47
O=C(CCc1ccc(S(=O)(=O)N2CCOCC2)cc1)OCC(=O)c1ccccc1	cardiac RTF act 37
O=C(O)C(c1ccccc1)N1C(=O)/C(=C\c2ccc(-c3ccc(Br)cc3)o2)SC1=S (stereo not given)	cardiac RTF act 63 (no result: LANA-H2B inh)
CC(C)(CNc1ccc(S(=O)(=O)C(F)(F)F)cc1[N+](=O)[O-])N1CCOCC1	LANA-H2B inh 27
COc1ccc(NC(=O)CSc2nc3sc(C)cc3c(=O)n2C)c(OC)c1	LANA-H2B inh 16
O=C(COC(=O)COc1ccccc1)NCc1ccco1	LANA-H2B inh 18
COCCn1c(-c2ccc(NC(C)=O)cc2)nc2c1c(=O)[nH]c(=O)n2CC(C)C	LANA-H2B inh 13
CCCCN(C(=O)C1CC(=O)N(c2ccc3c(c2)OCCO3)C1)c1c(N)n(CCCC)c(=O)[nH]c1=O (stereo not given)	LANA-H2B inh 25
O=C(CN1C(=O)NC2(CCCC2)C1=O)Nc1cc(Cl)ccc1Oc1ccccc1	none
CC1CCN(S(=O)(=O)c2ccc(NC(=O)C3CCCCC3C(=O)O)cc2)CC1 (stereo not given)	none (no result: LANA-H2B inh)
COc1ccc(OC)c(-c2csc(N(C)C(=O)c3ccco3)n2)c1	none
COc1ccc(S(=O)(=O)N2CCC(Cc3ccccc3)CC2)cc1NC(C)=O	none
CC(C)(NS(=O)(=O)OCC(Cl)(Cl)Cl)c1ccccc1	LANA-H2B inh 43
O=C1Cn2c(nc3ccccc32)N1c1ccccc1F	none
O=C(NCc1ccncc1)C(=O)NC1CC1	LANA-H2B inh active
COC(=O)c1ccc(C(=O)OC)c(NC(=O)COC(=O)C2CCCCC2)c1	none
CCc1cc(=O)oc2cc(C)cc(OCC(=O)NC3CC3)c12	none
CC(C)(CO)NCC#Cc1ccccc1	cardiac RTF act 34
O=[N+]([O-])c1nn(-c2ccc3c(c2)OCCO3)n(O)c1=NCc1ccc(F)cc1	none
O=c1c(/C=C(\O)c2ccc(F)cc2)nc2ccccc2n1-c1ccccc1	LANA-H2B inh -3.4, cardiac RTF act 51
Cn1ncc([N+](=O)[O-])c1C(=O)Nc1ccccc1Cl	LANA-H2B inh 13
CCCC1CCC(c2ccc(OCC)cc2)=CC1=O (stereo not given)	none
COCCN(C(=O)Cc1cccs1)C(C(=O)NCc1ccc(OC)cc1)c1ccccc1 (stereo not given)	none
COc1ccccc1CN=Cc1[nH]c2ccc(Br)c(Cl)c2c1O	none
Cc1c(CN2CCCC(C)C2)c(O)n(CCO)c(=O)c1C#N (stereo not given)	cardiac RTF act 35
Cc1cc(C)nc(-n2ncc(C#N)c2N)n1	LANA-H2B inh 11
O=C(CC1SC(N2CCCCC2)=NC1=O)Nc1cccc(C(=O)O)c1 (stereo not given)	LANA-H2B inh 14
Nc1nnc(SCCCOc2ccc(F)cc2)s1	LANA-H2B inh 25
Cc1ccccc1C(=O)N1CCN(S(=O)(=O)c2cccs2)CC1	none
O=C(C1CCCN(S(=O)(=O)c2cccc3cccnc23)C1)N1CCN(c2ccc(F)cc2)CC1 (stereo not given)	LANA-H2B inh 25
Cc1cc(C)cc(NC(=S)N2CCN(c3ccccn3)CC2)c1	none
O=C1C(CO)C(CO)C(CO)C1CO (stereo not given)	none (no result: LANA-H2B inh)
COc1ccc(NC(=S)NNC(=O)OC(C)(C)C)cc1OC	LANA-H2B inh 33
COc1ccc(NC(=O)CSc2nc3sc(C)cc3c(=O)n2C)cc1	none
Cc1cc(NC(=O)COC(=O)[C@H](Cc2ccccc2)NC(=O)c2ccco2)no1	none (no result: LANA-H2B inh)
C/C(=N\NC(=O)CSc1nc(C)cc(C)n1)c1cccs1	LANA-H2B inh 25
O=C1c2ccccc2C(=O)N1Cc1nc2ccccc2c(=O)n1CCN1CCOCC1	none
CCOc1cc2c3c(c1)C(C)CC(C)(C)N3C(=O)C2=O (stereo not given)	none
